# BAZ2B block: inhibitors of human BAZ2B bromodomain; Q9UIF8; AlphaScreen BAZ2B-H3K14Ac peptide displacement; Potency, µM (titrated, usually from 114 µM), for inactives: at the top dose activity change, negative = inhibition, actives largely listed as inhibitors; 360,000 tested, 4.4% active; further: on the % scale 0 is the no-effect control and ±100 the full control effect; nearly all actives have a fitted effect of over 60% in size
#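 BAZ2B 50 nM plus b-H3(5-23)K14Ac 50 nM, PBS pH 7.4/0.01% Tween-20, 30 min RT; compound added (max 110 uM), 30 min RT; streptavidin donor/Ni-chelate acceptor beads 10 ug/mL final, 20 min dark; AlphaScreen read.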
# G9a block: blocks human histone lysine methyltransferase G9a | G9a H3K9 monomethylation, AlphaScreen, 2 h | Potency, µM (doses to about 102 µM), without a hit: at the highest dose activity, negative = inhibition, hits mostly inhibitors | 350,000 tested, 8.8% active | AID 504332; further: on the % scale 0 is the no-effect control and ±100 the full control effect; nearly all actives have a fitted effect of over 75% in size
#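 Using a bead-based AlphaScreen, monomethylated H3K9 product from 2 h room-temperature reactions (G9a 20 nM, peptide 500 nM, SAM 20 uM) was detected with 0.5 ug/mL rabbit anti-H3K9me1 antibody.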
# Sfp PPTase inh: inhibitors of Bacillus subtilis Sfp phosphopantetheinyl transferase. 310,000 tested, 3.5% active. Biochemical Sfp PPTase activity, qHTS. Potency, µM, inactives show largest response in the series, negative = inhibition, most hits filed as inhibitors;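 further: the enzyme is Sfp with the accession as filed and its product quenches rhodamine fluorescence; 0% = enzyme reaction without inhibitor and -100% = no enzyme wells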
#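 After 15 min at room temperature with compound, 15 nM Sfp received 5 uM rhodamine-CoA plus 12.5 uM BHQ-2-ybbR (50 mM Hepes pH 7.6, 10 mM MgCl2). Rate came from the fluorescence difference over 30 min, ex 525/em 598 nm.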
# PLK1 PBD block: PLK1 (human) polo-box domain binding inhibition; P53350; Plk1 PBD binding of FITC phosphopeptide, fluorescence polarization; Potency, µM, for the others: max response, negative = inhibition, actives largely listed as inhibitors; 360,000 tested, 2.8% active; AID 720504; further: series mostly up to about 57 µM; on the % scale 0 is the no-effect control and ±100 the full control effect; nearly all actives have a fitted effect of over 65% in size
# JMJD2A Tudor: blocks the human JMJD2A Tudor domain | O75164 | AlphaScreen JMJD2A-Tudor / H3K4me3 peptide binding | Potency, µM (series often up to 114 µM), for the others: at the top dose activity change, negative = inhibition, usual class: inhibitors | 390,000 tested, 4.4% active | AID 504339; further: on the % scale 0 is the no-effect control and ±100 the full control effect; nearly all actives have a fitted effect of over 50% in size
# Target sequence (O75164 whole entry, looked up, the tested form may be a part): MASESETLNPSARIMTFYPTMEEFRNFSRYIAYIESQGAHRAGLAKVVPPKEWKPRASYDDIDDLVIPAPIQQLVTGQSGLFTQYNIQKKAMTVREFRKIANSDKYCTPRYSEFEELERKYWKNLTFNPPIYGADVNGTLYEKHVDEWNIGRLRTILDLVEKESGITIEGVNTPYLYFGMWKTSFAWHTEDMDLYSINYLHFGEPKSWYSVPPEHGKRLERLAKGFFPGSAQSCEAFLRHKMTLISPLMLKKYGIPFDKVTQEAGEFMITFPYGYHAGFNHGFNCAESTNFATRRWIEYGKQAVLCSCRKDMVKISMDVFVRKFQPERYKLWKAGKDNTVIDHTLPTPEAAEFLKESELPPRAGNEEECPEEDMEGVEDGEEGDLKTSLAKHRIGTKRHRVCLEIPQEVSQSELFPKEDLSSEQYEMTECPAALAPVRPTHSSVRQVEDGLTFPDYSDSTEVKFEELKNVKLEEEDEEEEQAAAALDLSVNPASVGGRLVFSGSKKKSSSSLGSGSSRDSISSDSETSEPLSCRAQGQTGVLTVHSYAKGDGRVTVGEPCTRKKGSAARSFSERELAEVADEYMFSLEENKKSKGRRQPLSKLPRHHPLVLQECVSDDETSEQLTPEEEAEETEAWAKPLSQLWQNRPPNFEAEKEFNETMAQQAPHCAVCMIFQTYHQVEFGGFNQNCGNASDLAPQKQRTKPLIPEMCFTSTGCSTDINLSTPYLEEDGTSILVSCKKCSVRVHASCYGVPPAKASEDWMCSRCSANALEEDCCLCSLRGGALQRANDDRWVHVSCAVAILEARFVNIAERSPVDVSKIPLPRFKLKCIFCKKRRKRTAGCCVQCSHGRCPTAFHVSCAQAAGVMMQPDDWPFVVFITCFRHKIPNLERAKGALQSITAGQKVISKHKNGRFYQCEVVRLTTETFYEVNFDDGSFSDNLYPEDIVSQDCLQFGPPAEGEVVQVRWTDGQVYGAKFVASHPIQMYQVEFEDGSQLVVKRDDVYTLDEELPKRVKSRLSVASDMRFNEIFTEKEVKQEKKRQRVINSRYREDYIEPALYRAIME
# HP1b binding inh: blocks HP1-beta chromodomain binding to methylated histone tails; Potency, µM (highest dose often 114 µM), without a hit: at the top dose activity change, negative = inhibition, actives largely listed as inhibitors; 390,000 tested, 0.56% active; P83916; AlphaScreen HP1-beta / biotin-H3K9me3 peptide binding; further: nearly all actives have a fitted effect of over 70% in size
#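 HP1-beta protein (50 nM final) preincubated 30 min at room temperature with biotinylated H3(1-18)K9me3 peptide (50 nM) in PBS pH 7.4, 0.01% Tween-20, then compound added for 30 min. AlphaScreen streptavidin donor/nickel chelate acceptor beads (10 ug/mL final), 30 min dark, luminescence read.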
# Starred values were filed as active, the others as inactive; ? = inconclusive; · = no result given; [ ] = dose if it differs, or a comment. Only some compounds are listed: those with a hit (about 12% of all), similar ones and a draw of the others. The call rests on the fitted dose curve; in most records, active means well fitted curve in the direction sought with a large enough effect; inconclusive means small, poorly fitted or top-dose-only effect, or another doubt; inactive means no such curve, though single readings can be large; an effect the other way counts as inactive or inconclusive. Potency means the concentration at half of the fitted maximal effect.
SMILES,BAZ2B block,G9a block,Sfp PPTase inh,PLK1 PBD block,JMJD2A Tudor,HP1b binding inh
CC(C)Cc1nn2cc(-c3cccc(Br)c3)nc2s1,?,65%[59 µM],·,·,65%,37%
CCC(C)NCCOCCOc1ccc(C)cc1Br (stereo not given),56µM*,?,-19%,-6%,2.5µM*,?
CCN1CCN(C(=S)c2ccc(OCC(=O)NCc3ccccc3)cc2)CC1,-17%,10µM*,22µM*,11µM*,-27%,-15%
COc1ccccc1CNC(=O)COC(=O)Cc1ccc(Cl)cc1,42%,35%,8%,0%,11%,58%
O=C(N/N=C/c1cc(Br)cc([N+](=O)[O-])c1O)c1ccc(NC(=O)c2ccc(F)cc2)cc1,13µM*,35µM*,22%,?,32µM*,?
Cc1ccc(S(=O)(=O)c2nc(Nc3ccccc3C#N)sc2Cl)cc1,-5%,7.9µM*,-1%,-5%,11%,41%
CCOC(=O)c1cc(CC)sc1NC(=O)CN1CCN(C(=O)c2ccco2)CC1,?,?,40µM*,?,?,-15%
N#Cc1c(C#N)c(SSc2c(C#N)c(C#N)c(N)n2-c2ccccc2)n(-c2ccccc2)c1N,·,·,·,2.7µM*,0.79µM*,?
CSc1ccc(CN2CCC2(C)C(=O)NC2CCc3ccccc32)cc1 (stereo not given),·,·,·,-8%,·,·
COc1cc(C(=O)NC(=S)N(CCc2ccccc2)CCc2ccccc2)cc(OC)c1OC,8.9µM*,9%[59 µM],9%,-3%,-24%,2%
Cc1nc2c(C(=O)NCc3ccccc3)c[nH]n2c(=O)c1Cl,-1%,79µM*,17%,?,-28%,19%
O=[N+]([O-])c1cccc(OCc2cn3cccnc3n2)c1,-12%,7%,3%,27µM*,-4%[11.4 µM],?
C=CCN(CC=C)S(=O)(=O)c1ccc2nc(NC(=O)C3CCCO3)sc2c1 (stereo not given),8%,1.3µM*,7%,-20%,-25%,9%
CCCCN(C)C(=O)c1ccc2c(c1)N(Cc1ccc(F)cc1)C(=O)c1ccccc1S2(=O)=O,-25%,-23%[59 µM],·,·,-27%,25%
CCCn1cnc2cc(NCc3ccccc3O)ccc21,-30%,40µM*,10%,-9%,-36%,4%
CC[C@H](CO)NCCN[C@@H](CC)CO,·,27%[21.5 µM],?,·,·,·
CCOc1ccc(C(=O)CCN2CCCCC2)cc1,39%,8.9µM*,-3%,?,5%,53%
COCCSc1ccccc1C(=O)Nc1nnc(COC)s1,-9%,?,?,27µM*,-27%,-17%
COc1cc(C(=O)N/N=C/c2ccc(OC)c(CN3CCN(c4ccc(F)cc4)CC3)c2)ccc1O,-70%,?,2%,-9%,45µM*,-14%
CC(O)CNCCCOc1cccc(Oc2ccccc2)c1 (stereo not given),28µM*,·,-21%,-8%,22µM*,15%
CCOC(=O)CC(=O)CSc1nccc(-c2cccnc2)n1,-17%,·,56µM*,-18%,-11%,22%
CCOC(=O)c1cnc2ccc(OC(F)(F)F)cc2c1Nc1ccccc1C(=O)O,-19%,-1%[59 µM],·,·,-22%,8%
C[C@H](NC(=O)[C@@H]1Cc2ccccc2CN1)C(=O)NCC1CCCO1 (stereo not given in full),-4%,40µM*,14%,30µM*,?,19%
CCNC(=O)c1sc(=S)n(CC)c1N,?,13µM*,50µM*,27µM*,-17%,-31%
COC(=O)C/C=C\[C@@H](C)[C@@H](/C=N\O[C@@H](C)CN1CCCc2nc(C)c(C)cc21)OC,·,·,1%,·,·,·
SMILES,BAZ2B block,G9a block,Sfp PPTase inh,PLK1 PBD block,JMJD2A Tudor,HP1b binding inh
O=S(=O)(Nc1nnc(C2CCCCC2)s1)c1ccc(F)cc1,-18%,?,9%,-26%,-16%,-6%
COc1ccc2cc(C3=CCCCC3)ncc2c1,5%,1%[0.501 µM],·,-4%,10%,64%
Cc1oc(-c2cccc(Cl)c2)nc1CN1CCC(C(=O)NCc2cccnc2)CC1,-11%,20%[59 µM],4%,-3%,10%,10%
CC(=O)N1CC=CC1(CC(C)C)C(=O)NCc1ccc(C)o1 (stereo not given),·,·,45µM*,·,·,·
O=C(O)CC1=C(Nc2ccccc2)C(=O)N(c2ccccc2)C1c1ccc(F)cc1 (stereo not given),-37%,32µM*,11%,-17%,-31%,7%
CN(CCCNC(=O)c1ccc(N2CCCC2=O)cc1)c1ccccc1,-34%,10µM*,-25%,-4%,?,11%
C#CCOCCOCCOCCNc1nc(N2CCN(C(=O)Cn3cc(CCO)nn3)CC2)nc(N2CCN(C(=O)[C@H](CCCCN)n3cc(CC(C)O)nn3)CC2)n1 (stereo not given in full),·,·,·,-3%,89µM*,6%
CC1(C(=O)NCc2ccccc2)CSCC(=O)N1Cc1cccc(F)c1 (stereo not given),·,·,·,-3%,·,·
Fc1ccccc1Nc1nc(Cl)nc(Cl)n1,0%,6%[59 µM],10%,19µM*,?,-12%
CCOC(=O)c1c(-c2ccccc2)oc2ccc(O)cc12,71µM*,-22%[0.501 µM],40µM*,-7%,-6%,37%
O=C(O)/C=C/C(=O)NC1CCC(CC2CCC(NC(=O)/C=C/C(=O)O)CC2)CC1 (stereo not given),-11%,·,-2%,-4%,3%,48%
NC(=S)NN=C1CCC2(CCCCC2)CC1,·,·,·,-21%,-16%,18%
COc1ccc(N2CCN(c3csc4ccccc4c3=O)CC2)cc1,40µM*,?,·,·,40µM*,-5%[57 µM]
Cc1cc(C)c(NC(=O)c2cc(S(=O)(=O)N3CCC4(CC3)OCCO4)ccc2F)c(C)c1,6%,12%[59 µM],·,·,-14%,-4%
Cc1ccc(C)c(S(=O)(=O)N2CCN(C(=O)/C=C/c3ccco3)CC2)c1,?,-21%[12.7 µM],·,?,45µM*,?
Cc1cccc(C(=O)NCC(=O)OCC(=O)c2ccc3ccccc3c2)c1,·,·,·,·,-16%[57.1 µM],21%[57 µM]
CCc1cccc(NC(=O)CSc2ncccc2C(=O)Oc2ccccc2Cl)c1,-17%,?,·,·,-12%,40%
Cc1ccc(C)c(NC(=O)CCN2CCN(C)CC2)c1,-6%,12%,-2%,-9%,-14%,16%
CCOc1ccc(/C=N/n2cnnc2)cc1,5%,-31%[12.7 µM],16%,-4%,-14%,6%
Brc1ccc(/C=N/Nc2ccc3ccccc3n2)cc1,-7%,12%[0.0925 µM],?,-7%,-20%,15%
FC(F)(F)c1ccccc1-c1nccc(NCc2cccs2)n1,·,-6%[0.501 µM],-11%,·,·,·
CCn1c(O)c(/C=C2\C=Nc3ccccc32)sc1=Nc1ccccc1,-31%[57.1 µM],34%,27%,-11%,-24%,1%
